Measured values published in PubChem BioAssay (NCI).
Compounds without any hit were thinned out: in the full panel of roughly 83,000, 20% have a hit.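 How to read the values: 0–100, growth inhibition (40 = 60% inhibited); 0, no net growth; -100 to 0, cell death (-40 = 40% of starting cells died; -100 = all dead).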 Unmarked numbers belong to inactive results. The source made the active and inactive calls. The calls were made as follows: active = growth percent below 10; inactive = the rest.

These compounds were tested on SK-MEL-5 melanoma (assay: NCI-60 one-dose screen, 48 h (100 = growth as untreated, 0 = no growth, -100 = all killed)). Settings: 10 µM.
In the case of `NC1=CC(=O)C(=O)c2cccnc21`, the growth is reported as 21%. `Cc1cn(-c2cc(F)cc(NC(=O)c3ccc(C)c(Nc4nccc(-c5cccnc5)n4)c3)c2)cn1` gave a growth of 87.8%. With `C/C(=C/CCC(C)[C@@H]1CC[C@]2(C)C3=C(CC[C@@]12C)[C@@]1(C)CCC(=O)C(C)(C)[C@@H]1CC3)C(=O)O` (stereo not given in full) the growth was -98.2% (active). `CCOC(=O)CN(c1sc(C)c(C)c1C(=O)OCC)S(=O)(=O)c1ccc(C)cc1` gave a growth of 73.2%. `CN(C)CCC1(c2ccccc2)CCN(C)C1=O` (stereo not given) gave a growth of 96.1%. `COc1ccc(/C(C#N)=C/c2ccccc2OC)cc1` was tested, and the growth was 9.12% (active). `COc1cc2c(cc1NC(=O)C(Cl)Cl)-c1ccc(NC(=O)C(Cl)Cl)cc1C2` showed a growth of 22.5%. Compound `COc1ccc(-c2nn(-c3cccc(Cl)c3)cc2-c2cc(-c3ccccc3)nc(N)n2)cc1` has a growth of 73.3%. With `COc1ccc(C(=O)c2ccccc2CN2C(=O)c3ccccc3C2=O)cc1` the growth was 100%. `COc1ccc(-c2nn(-c3cccc(Cl)c3)cc2-c2nc(N)[nH]c(=O)c2C#N)cc1` was tested, and the growth was 67.6%. In the case of `O=C1/C=C/[C@@H](O)[C@@H]2C[C@@H](O)C[C@H]2/C=C/CCC[C@H](C(F)(F)F)O1`, the growth is reported as -98.3% (active). `O=c1cn[nH]c2ccc(Br)cc12` showed a growth of 100%. In the case of `Cc1c2cnccc2c(C)c2c1oc1ccccc12`, the growth is reported as 60.1%. `COC(=O)C1OC1c1cc([N+](=O)[O-])ccc1OC` (stereo not given) gave a growth of 98.8%. With `CCc1ccc(C2=NN(c3ccc(S(C)(=O)=O)cc3)C(=O)CC2)cc1` the growth was 10.7%.
